ATXN2 expr inh – ATXN2 expression inhibition | Potency, µM (titrated, usually from 57 µM), most hits filed as inhibitors | AID 1745845 | 0.72% of 360,000 active | HEK-293 ATXN2-luciferase reporter, luminescence, 24 h; also: nearly all actives have a fitted effect of over 55% in size
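qHTS (up to 57 uM final) was run with 24 h compound exposure of reporter cells at 37 °C. Each well was multiplexed: SteadyGlo luminescence measured ATXN2-luciferase expression after a fluorogenic Gly-Phe-AFC viability readout (25 uM final).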
HepG2 tox-1 – kills HepG2 cells in TGF-b inhibitor counter-screen. HepG2 CAGA-GFP viability, ATP luminescence, 18 h. 0.76% of 410,000 active. Potency, µM (top dose mostly 46.1 µM), most hits filed as cytotoxic
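HepG2 CAGA-GFP cells (1000/well, DMEM with 1% FBS) received compound, then TGF-beta at 500 pg/mL final, and were incubated 18 hours at 37 degrees C. Viability was read by CellTiter-Glo luminescence. Media-only wells were set as complete cell-killing and DMSO as no toxicity.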
TGFb SMAD3 inh – blocks TGF-b signaling. Potency, µM (doses to about 46.1 µM), actives largely listed as inhibitors. HepG2 CAGA-GFP TGF-b/SMAD3 reporter, GFP fluorescence, 18 h; TGF-beta stimulated, 500 pg/mL final. AID 588855. 1.2% of 410,000 active; also: nearly all actives have a fitted effect of over 65% in size
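HEPG2 CAGA-GFP, 1000 cells/well; 2 h settle, 37 C; cpd via pin tool; TGF-b 500 pg/mL final; 18 h, 37 C; GFP imaging ex488/em500-530; %Activity normalised to -TGF-b and +DMSO controls; CRC fit, curve class.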
IL1B secr inh – blocks inflammasome-driven IL-1 beta release | 4.7% of 360,000 active | activity change, % at 57.5 µM | THP-1 LPS/ATP IL-1B secretion, AlphaLISA, 16 h; active compounds read low; in the data active = activity change below about -50%; inconclusive = mostly about -30% to -49%
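Secreted IL-1B measured by AlphaLISA bead assay after 16 h compound exposure of THP-1 cells; compounds (final up to 57.5 uM) added 1 h before LPS (250 ng/mL) and ATP (1.25 mM) stimulation; lower signal means less secretion.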
ATXN viability – viability counter-screen for ATXN expression inhibitors; Potency, µM (top dose mostly 56.7 µM), most hits filed as cytotoxic; S2 cells (HEK-293 line with an ATXN2-luciferase reporter) viability, CellTiter-Fluor protease fluorescence, 24 h; AID 651635; 0.49% of 400,000 active; also: nearly all actives have a fitted effect of over 40% in size
TGFb CAGA inh – TGF-b pathway inhibition, cherry-pick retest | shares compounds with TGFb SMAD3 inh | HepG2 CAGA-GFP TGF-b reporter, GFP fluorescence, 18 h; cells stimulated with TGF-beta, 500 pg/mL | Potency, µM (series often up to 46.1 µM), usual class: inhibitors | 63% of 1,600 active | AID 720534; also: nearly all actives have a fitted effect of over 65% in size
HepG2 tox-2 – HepG2 cytotoxicity, TGF-b inhibitor counterscreen. Potency, µM (top dose mostly 46.1 µM), most hits filed as inhibitors. 27% of 1,600 active. HepG2 CAGA-GFP viability, ATP luminescence, 18 h; cells stimulated with TGF-beta, 500 pg/mL. shares compounds with TGFb SMAD3 inh; also: nearly all actives have a fitted effect of over 70% in size
CCL64 TGFb inh – TGF-b inhibition, CCL64 orthogonal assay; shares compounds with TGFb SMAD3 inh; CCL64 CAGA-GFP reporter, TGF-b stimulated, GFP fluorescence, 18 h; Potency, µM (top dose mostly 46.1 µM), hits mostly inhibitors; 41% of 1,600 active; also: nearly all actives have a fitted effect of over 65% in size
TGFb COP inh – TGF-b inhibition validated with COP promoter; shares compounds with TGFb SMAD3 inh; HepG2 COP-GFP TGF-b reporter, GFP fluorescence, 18 h; cells stimulated by added recombinant TGF-beta; Potency, µM (titrated, usually from 46.1 µM), actives largely listed as inhibitors; 3% of 1,600 active; also: nearly all actives have a fitted effect of over 70% in size
Numbers stand for hits; 0 = inactive; ? = inconclusive; - = no result shown; ! = not active in a repeat; [ ] = dose if it differs, or a comment. Hits are enriched below; roughly 5.7% of the tested compounds scored in any of these assays. Unless noted, calls follow the shape of the dose curve; as a rule, active = well fitted curve in the direction sought with a large enough effect; inconclusive = small, poorly fitted or top-dose-only effect, or another doubt; inactive = no such curve, though single readings can be large; an effect the other way counts as inactive or inconclusive.

SMILES	ATXN2 expr inh	HepG2 tox-1	TGFb SMAD3 inh	IL1B secr inh	ATXN viability	TGFb CAGA inh	HepG2 tox-2	CCL64 TGFb inh	TGFb COP inh
CNc1nc(NCc2ccc(C)cc2C)c2sccc2n1	?	0	11.2µM	0	?	16.4µM	?	?	0
C/C(N)=C(/C#N)C(=O)CSc1nc2ccccc2c(=O)n1Cc1ccc(C)cc1	0	0	0	0	?	-	-	-	-
c1ccc(C2=NN(c3ccccc3)CC2)cc1	-	0	0	0	-	-	-	-	-
Cc1ccc(NC(=O)/C=C/c2ccc([N+](=O)[O-])s2)c(C)c1	8.91µM	7.94µM	5.01µM	-95.6	?	?	10.3µM	4.11µM	0
CCS(=O)(=O)N1CC(=O)N(c2ccc(Cl)cc2)C(C)(C(=O)NC2CCCCC2)C1 (centres undefined)	-	0	0	-	-	-	-	-	-
O=C(NCc1cccnc1)[C@@H]1CC=C[C@@H]2CCN(C3CCCCC3)C(=O)[C@@H]21	-	0	0	-	-	-	-	-	-
Fc1cccc(CCN2C(=S)NC[C@@H]2CC2CCCCC2)c1	0	0	14µM	?	?	16µM	0	?	0
CC(=O)Nc1ccc(C(=O)Nc2nc(-c3ccccn3)cs2)cc1	0	0	0	0	0	-	-	-	-
Cc1ccc(-c2csc(Cc3nc(-c4cc5ccccc5oc4=O)cs3)n2)cc1	0	0	?	0	0	?	0	0	0
Cc1ccnc(NC(=O)CCCOc2cc(=O)n(C)c3ccccc23)c1	1.26µM!	0	2.24µM	-75.7!	0	5.8µM	4.11µM	25.9µM	0
COc1cc(C=CC(=O)c2ccccc2)cc(OC)c1OC	?	0	10µM	-115.3	0	18.4µM	?	16.4µM	0
COC(=O)CNC(=O)CSc1nc2sccc2c(=O)n1-c1ccccc1	0	0	0	0	0	-	-	-	-
CCOc1cc(/C=N/Nc2nc3ccccc3[nH]2)cc(Br)c1OCC(=O)N(C)C	?	0	8.9µM	-92	?	12µM	?	?	0
CCC(C)Sc1cccc(-c2nc3cc(C)ccn3c2NC2CCCCC2)c1 (centres undefined)	?	0	11µM	-82!	?	?	?	18µM	0
COc1ccc(/C=C/C(=O)c2ccc([N+](=O)[O-])o2)cc1OC	8.91µM	11.2µM	2.51µM	-101.9	?	2.91µM	4.61µM	2.06µM	0
O=C(/C(=C/c1ccc(Cl)cc1)c1nc2ccccc2[nH]1)c1cccs1	?	0	5µM	-112	3.5µM	3.3µM	2.6µM	4.1µM	0
Cc1ccc2ccc(C(Nc3ccccn3)c3ccccc3)c(O)c2n1 (centres undefined)	?	0	?	0	0	-	-	-	-
C[C@@H]1CN([C@@H](C)CO)C(=O)c2cccc(NC(=O)Nc3ccc(F)cc3)c2O[C@@H]1CN(C)Cc1ccc(Oc2ccccc2)cc1	?	0	4µM	0	18µM	16µM	?	6.5µM	0
Cn1c(=O)c(=O)n(C)c2cc(S(=O)(=O)N3CCCC3C(=O)Nc3cccc(F)c3)ccc21 (centres undefined)	-	0	0	-	-	-	-	-	-
CCOc1ccc(NC(=O)Cc2ccc(NC(=O)N3CCCCc4ccccc43)cc2)cc1	0	0	0	-	0	-	-	-	-
Cn1c(-c2ccc(S(=O)(=O)N3CCCC3)cc2)csc1=Nc1ccc(Cl)c(Cl)c1	-	0	?	-	-	-	-	-	-
O=C1CCCC[C@@H](O)[C@H](O)C[C@H](c2ccccc2)O1	0	-	-	0	0	-	-	-	-
CCCn1c2ccccc2c2cnn(CC(=O)N3CCCC(C)C3)c(=O)c21 (centres undefined)	-	0	0	-	-	-	-	-	-
COCCn1c(N)c(C(=O)OCc2ccccc2)c2nc3ccccc3nc21	0	0	0	0	0	-	-	-	-
COc1cccc(CN2C(=O)NC(C)(C3CCN(Cc4cnn(C)c4C)CC3)C2=O)c1OC (centres undefined)	-	-	-	-	0	-	-	-	-
SMILES	ATXN2 expr inh	HepG2 tox-1	TGFb SMAD3 inh	IL1B secr inh	ATXN viability	TGFb CAGA inh	HepG2 tox-2	CCL64 TGFb inh	TGFb COP inh
COc1cccc(NC(=O)C(=O)NCCc2csc(-c3ccc(C)cc3)n2)c1	-	0	0	-	-	-	-	-	-
Cc1cc(Cl)ccc1N=c1ssnc1Cl	0	0	7.9µM	?	0	23µM	?	?	0
COc1cccc(N/C(SCc2ccccc2C)=C(/C#N)C(=O)NCc2cccs2)c1	0	0	0	0	0	-	-	-	-
O=S(=O)(Nc1cc(Sc2cccc3cccnc23)c(O)c2ccccc12)c1ccc(F)cc1	?	1.12µM	0.794µM	-98.3	3.98µM	11.6µM	14.6µM	2.59µM	0
O=[N+]([O-])c1ccc(NS(=O)(=O)c2ccc(Cl)c(Cl)c2)cc1	?	0	10µM	0	?	10µM	7.3µM	?	0
O=C(Nc1ccc(Cl)cc1F)c1cc(S(=O)(=O)NCc2ccc3c(c2)OCO3)ccc1F	-	0	0	-	-	-	-	-	-
CCCc1nc2cccnc2n1C1CCN(C(=O)Cn2nccc2C)CC1	-	-	-	-	0	-	-	-	-
Cc1ccc2[nH]c(CSc3nnc(NC(=O)COc4ccccc4C)s3)cc(=O)c2c1	0	0	0	-	0	-	-	-	-
CCN1C(=O)N[C@H](c2ccc(Br)cc2)C(C(=O)OC)=C1C	0	0	0	0	0	-	-	-	-
COc1cccc(Cn2c(CNC(=O)c3cc([N+](=O)[O-])ccc3Cl)nc3cccnc32)c1	-	0	0	-	-	-	-	-	-
CC(=O)N1CCc2c(sc(NC(=O)c3ccc([N+](=O)[O-])o3)c2C(N)=O)C1	-	0	3.55µM	-80.0	20µM	4.61µM	5.8µM	?	?
CC(=O)Nc1ncnc2c1c(-c1ccc(Cl)cc1)nn2C(C)(C)C	?	0	3.55µM	0	?	2.59µM	?	?	?
CC(C)(C)C(=O)/C(=C/c1ccncc1)n1cncn1	16µM	14µM	4.5µM	-98	-	18µM	13µM	5.8µM	?
O=C(NCCCCCCNC(=O)c1ccccc1O)c1ccccc1O	0	0	8.9µM	0	0	?	?	?	0
CCOc1ccc(S(=O)(=O)N2CCN(CC(O)COc3cccc([N+](=O)[O-])c3)CC2)cc1 (centres undefined)	0	0	?	?	0	?	0	?	0
Cc1c(C(=O)N2CCCCCC2)c(S(=O)(=O)Nc2ccc(OC(F)(F)F)cc2)c(C)n1C	0	0	?	-	?	-	-	-	-

Assay outcomes as filed in PubChem.
